{"source": "ChEMBL document CHEMBL3988442", "about": "“University of Dundee, Small-Polar-MMV Screening Library” (2021)", "data": [{"biological_target": "Chromo domain-containing protein 1 (Saccharomyces cerevisiae (strain ATCC 204508 / S288c) (Baker's yeast)) (UniProt P32657)", "sequence (P32657 whole entry, the tested form may be a part)": "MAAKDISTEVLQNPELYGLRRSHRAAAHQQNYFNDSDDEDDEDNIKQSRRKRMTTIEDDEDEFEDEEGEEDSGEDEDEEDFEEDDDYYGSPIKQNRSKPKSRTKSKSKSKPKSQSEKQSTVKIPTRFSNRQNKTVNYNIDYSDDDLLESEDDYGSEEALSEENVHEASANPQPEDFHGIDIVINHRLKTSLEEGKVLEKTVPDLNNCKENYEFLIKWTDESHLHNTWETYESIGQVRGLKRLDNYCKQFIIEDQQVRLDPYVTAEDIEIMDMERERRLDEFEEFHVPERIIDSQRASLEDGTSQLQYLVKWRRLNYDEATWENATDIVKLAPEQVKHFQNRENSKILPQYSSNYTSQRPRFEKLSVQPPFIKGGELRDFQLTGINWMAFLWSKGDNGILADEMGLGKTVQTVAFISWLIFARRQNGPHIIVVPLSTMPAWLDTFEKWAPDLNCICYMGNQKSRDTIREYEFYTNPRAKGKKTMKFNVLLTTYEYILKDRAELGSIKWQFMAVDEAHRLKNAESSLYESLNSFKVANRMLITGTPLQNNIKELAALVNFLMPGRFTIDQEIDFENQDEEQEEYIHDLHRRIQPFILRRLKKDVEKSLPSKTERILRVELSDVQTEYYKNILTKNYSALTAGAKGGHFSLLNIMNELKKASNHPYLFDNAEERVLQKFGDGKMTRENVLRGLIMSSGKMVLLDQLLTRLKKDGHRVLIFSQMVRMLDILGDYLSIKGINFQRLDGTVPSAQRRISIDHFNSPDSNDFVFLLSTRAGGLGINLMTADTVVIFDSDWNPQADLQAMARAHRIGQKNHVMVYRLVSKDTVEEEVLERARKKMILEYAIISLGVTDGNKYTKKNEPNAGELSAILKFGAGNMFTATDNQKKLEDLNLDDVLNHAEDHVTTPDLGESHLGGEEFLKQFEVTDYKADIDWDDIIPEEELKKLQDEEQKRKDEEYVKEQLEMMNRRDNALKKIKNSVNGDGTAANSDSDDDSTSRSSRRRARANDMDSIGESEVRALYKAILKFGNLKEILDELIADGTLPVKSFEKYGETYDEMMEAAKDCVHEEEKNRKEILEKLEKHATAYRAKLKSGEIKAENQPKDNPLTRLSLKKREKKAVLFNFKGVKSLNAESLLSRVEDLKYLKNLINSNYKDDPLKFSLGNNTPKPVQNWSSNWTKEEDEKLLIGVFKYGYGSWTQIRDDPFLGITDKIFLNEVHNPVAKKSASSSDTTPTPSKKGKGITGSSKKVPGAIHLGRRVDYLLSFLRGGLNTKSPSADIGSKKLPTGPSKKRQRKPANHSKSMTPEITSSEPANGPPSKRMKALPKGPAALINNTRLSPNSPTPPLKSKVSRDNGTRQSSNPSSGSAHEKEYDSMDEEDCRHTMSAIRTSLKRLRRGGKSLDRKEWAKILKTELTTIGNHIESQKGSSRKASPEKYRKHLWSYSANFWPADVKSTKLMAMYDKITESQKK", "assay": "ScCHD-1 Enzyme Inhibition Assay", "type": "functional", "parameters": "scale not given: in the data most compounds retested in dose-response had high values", "conditions": "30 µM", "units": {"Percent Effect": "%"}, "values": [{"smiles": "O=C(CSc1ccc(F)c(F)c1)NS(=O)(=O)c1ccc2c(c1)OCCO2", "Percent Effect": -1.38}, {"smiles": "CC1COCCN1C(=O)c1cccc(OCc2cscn2)c1", "note": "(centres undefined)", "Percent Effect": -2.42}, {"smiles": "Cc1[nH]ccc1C(=O)N1CCCC(c2nccn2Cc2cscn2)C1", "note": "(centres undefined)", "Percent Effect": -3.33}, {"smiles": "O=C(c1ccc(C(F)(F)F)nc1)N1CCCC(n2cncn2)C1", "note": "(centres undefined)", "Percent Effect": -3.39}, {"smiles": "Cc1ccc2oc(C(=O)N3CCC(C(=O)N4CCCC4)CC3)cc2n1", "Percent Effect": -0.651}, {"smiles": "Cc1ccc(N2CCCN(C(=O)c3c(C)oc(C)c3C)CC2)nn1", "Percent Effect": -6.9}, {"smiles": "CN(c1ccncn1)C1CC2(CCN(C(=O)c3ccsc3)C2)C1", "note": "(centres undefined)", "Percent Effect": -21.9}, {"smiles": "CCc1nc(C2CCCN2C(=O)c2ncoc2CC)no1", "note": "(centres undefined)", "Percent Effect": 0.961}, {"smiles": "CCc1c(C)nn(CCNC(=O)C2CCCN(C(=O)N(C)C)C2)c1C", "note": "(centres undefined)", "Percent Effect": 41.1}, {"smiles": "CCn1ncnc1C1CC(=O)NCc2nc3ccccn3c21", "note": "(centres undefined)", "Percent Effect": 84}, {"smiles": "Cc1nc(CN2CCCC(CCc3ccc(F)cc3F)C2)c[nH]1", "note": "(centres undefined)", "Percent Effect": -1.62}, {"smiles": "COc1ccc(C2CC(=O)Nc3c2nc2n3CCCC2)cc1OC", "note": "(centres undefined)", "Percent Effect": -4.25}, {"smiles": "O=C(c1cc(Cl)c2c(c1)OCO2)N1CCCC(n2ccnc2)C1", "note": "(centres undefined)", "Percent Effect": -5.15}, {"smiles": "Cc1ccccc1N1CC2(CCN(S(=O)(=O)C3CC3)C2)CC1=O", "note": "(centres undefined)", "Percent Effect": -8.76}, {"smiles": "CCc1nc(CN2CCCN(C(=O)COCC3CC3)CC2)cs1", "Percent Effect": -6.08}, {"smiles": "O=C1CN(Cc2ccc(-c3ccccc3C(=O)O)cc2)CCN1", "Percent Effect": -24.4}, {"smiles": "Cc1cn2c(n1)CCC(NC(=O)c1cc(Br)cn1C)C2", "note": "(centres undefined)", "Percent Effect": -4.6}, {"smiles": "COCc1ncc(CN2CCC(Oc3ccccc3OC)CC2)cn1", "Percent Effect": -3.8}, {"smiles": "Cn1cc(N2CC3(COCCN(Cc4ccsc4)C3)OCC2=O)cn1", "note": "(centres undefined)", "Percent Effect": 2.44}, {"smiles": "CC(C)c1nn(C)c(N2CCOCC2)c1CNCC(=O)N(C)C", "Percent Effect": -5.02}, {"smiles": "CCc1ccsc1C(=O)N1CCN(CC(O)CC)CC1", "note": "(centres undefined)", "Percent Effect": -7.9}, {"smiles": "COCCC(=O)N1CCC2(CC1)CC(c1ccccc1)CN(C)C2", "note": "(centres undefined)", "Percent Effect": -5.37}, {"smiles": "COc1ccc(CNCc2ccc(N3CCCCC3)nc2)cc1OC", "Percent Effect": -9.53}, {"smiles": "Cc1cc(C)n(CC2CCCN2CCc2ccncc2)n1", "note": "(centres undefined)", "Percent Effect": -3.37}, {"smiles": "COCCc1noc(CN2CCCC2Cn2cc(C)cn2)n1", "note": "(centres undefined)", "Percent Effect": -7.63}, {"smiles": "CC(NC(=O)N(C)CCCOc1ccc(F)cc1)c1nncn1C", "note": "(centres undefined)", "Percent Effect": -10.2}, {"smiles": "CC(Nc1cccc(CN2CCOC2=O)c1)C(=O)Nc1ccccc1F", "note": "(centres undefined)", "Percent Effect": -5.9}, {"smiles": "COc1cccc2c1OCC(C(=O)NC1CCN(S(C)(=O)=O)CC1)C2", "note": "(centres undefined)", "Percent Effect": 93.6}, {"smiles": "CC(=O)N1CCCC1c1cc(N2CCN(C3CCCC3)CC2)cc(C)n1", "note": "(centres undefined)", "Percent Effect": -23.3}, {"smiles": "Cn1cnc2c1CCN(Cc1ccc(C(=O)N3CCCC3)cc1)C2", "Percent Effect": -0.499}, {"smiles": "c1csc(CN2CCOCC3(CCN(C4CCOCC4)C3)C2)n1", "note": "(centres undefined)", "Percent Effect": -0.251}, {"smiles": "CCN(CC1CCOC1)C(=O)Nc1ccc(-n2cncn2)nc1", "note": "(centres undefined)", "Percent Effect": -5.86}, {"smiles": "Cn1cc(NC(=O)N2CCC(NS(C)(=O)=O)CC2)ccc1=O", "Percent Effect": -0.842}, {"smiles": "O=C(NCCNC(=O)c1scnc1Cl)c1ccccc1", "Percent Effect": -5}, {"smiles": "Cc1cc(C(=O)O)cc(S(=O)(=O)Nc2ccc3c(c2)OCO3)c1C", "Percent Effect": -3.33}, {"smiles": "Cc1ccc(-c2cc(CN3CCCC(Cn4cncn4)C3)on2)cc1", "note": "(centres undefined)", "Percent Effect": -3.73}, {"smiles": "CNc1cncc(C2CCCN2C(=O)c2ccc3oc(C)cc3c2)n1", "note": "(centres undefined)", "Percent Effect": -26.1}, {"smiles": "Cc1cc(NC(=O)CN2CCCC2c2noc(C(C)C)n2)n(C)n1", "note": "(centres undefined)", "Percent Effect": 0.723}, {"smiles": "COCCC(=O)N1CCCC2(CCC(=O)N2CCOC)CC1", "note": "(centres undefined)", "Percent Effect": -3.46}]}]}
